# Compounds with a hit are over-represented: about 9.4% of the library has one in this group of screens.
# SMN2 splice up: increases expression of the SMN2 splice variant | HEK293 SMN2-luciferase splicing reporter, luminescence, 30-36 h | Potency, µM (top dose mostly 46.1 µM), most hits filed as activators | hit rate 2.8% among 210,000; also: nearly all actives have a fitted effect of over 55% in size
#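 qHTS luciferase splicing reporter: luminescence rises when SMN2 exon 7 is included in transfected HEK293 cells. Compound exposure lasted 30-36 h at 37C, with 4.5 mM final sodium butyrate as control, followed by a ONE-Glo read.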
# NPC1 promoter act: activates the NPC1 promoter; hit rate 2.4% among 320,000; Potency, µM (highest dose often 9.22 µM), most hits filed as activators; Huh7 NPC1 promoter luciferase reporter, 24 h; also: nearly all actives have a fitted effect of over 60% in size
#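 Huh7 reporter cells (NPC1 promoter driving luciferase) are dosed with compound for 24 h at 37 °C, 5% CO2; luciferase detection reagent is then added and luminescence measured after 10 min at ambient temperature.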
# FLuc modulator: inhibits or activates purified firefly luciferase, miR-21 counter-screen; hit rate 6.9% among 360,000; Potency, µM (doses to about 57.5 µM), actives largely listed as inhibitors; purified FLuc, Km substrates, luminescence inhibition; AID 588342; P08659; also: nearly all actives have a fitted effect of over 55% in size
# Target sequence (P08659 whole entry, looked up): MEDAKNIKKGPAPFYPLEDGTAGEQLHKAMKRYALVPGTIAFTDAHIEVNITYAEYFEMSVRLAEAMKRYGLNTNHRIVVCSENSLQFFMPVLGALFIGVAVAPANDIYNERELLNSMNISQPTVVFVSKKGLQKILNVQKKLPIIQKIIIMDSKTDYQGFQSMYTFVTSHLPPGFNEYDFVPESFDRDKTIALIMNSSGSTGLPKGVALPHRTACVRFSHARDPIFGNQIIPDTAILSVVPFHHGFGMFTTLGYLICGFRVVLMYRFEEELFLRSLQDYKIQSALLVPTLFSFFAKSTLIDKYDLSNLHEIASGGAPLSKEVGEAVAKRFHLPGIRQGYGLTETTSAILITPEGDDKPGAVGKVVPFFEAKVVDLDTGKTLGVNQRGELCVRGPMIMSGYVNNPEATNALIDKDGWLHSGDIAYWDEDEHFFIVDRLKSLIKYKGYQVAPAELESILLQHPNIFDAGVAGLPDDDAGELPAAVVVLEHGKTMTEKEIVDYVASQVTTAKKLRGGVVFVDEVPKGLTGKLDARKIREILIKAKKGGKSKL
#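 Biochemical qHTS of compounds, final roughly 60 µM downward over six points, against 10 nM purified firefly luciferase using Km concentrations of substrates (10 uM D-luciferin, 10 uM ATP) in Tris acetate pH 7.5 buffer; luminescence output.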
# Rab9 promoter act: activators of Rab9 promoter; Huh7 Rab9 promoter-luciferase reporter, luminescence, 24 h; Potency, µM (series often up to 9.22 µM), hits mostly activators; hit rate 2.8% among 320,000; AID 485297; also: nearly all actives have a fitted effect of over 60% in size
#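 Luminescence read-out: Huh7 cells stably expressing Rab9-luciferase, treated 24 h with compound at 37 °C, then lysed with luciferase reagent for 10 min at ambient before reading.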
# ELG1 DNA repair: ELG1-dependent DNA repair inhibition; HEK293T ELG1-luciferase reporter, luminescence, 16 h; DNA damage induced by 5-fluorouridine; Potency, µM (highest dose often 46.1 µM), most hits filed as inhibitors; hit rate 2.3% among 330,000; also: nearly all actives have a fitted effect of over 55% in size
#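 Luminescence from the luciferase reporter, measured 30 min after ONE-Glo reagent at room temperature, was the read-out. Beforehand, 2,000 cells per well were exposed for 16 hr at 37 °C to 5-fluorouridine together with compound or vehicle.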
# ELG1 genotoxic: genotoxicity induction in ELG1-luciferase HEK293T cells. HEK293T ELG1-luciferase reporter, luminescence, 16 h. Potency, µM (series often up to 46 µM), usual class: activators. hit rate 1.3% among 330,000; also: nearly all actives have a fitted effect of over 60% in size
#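 Cells (2,000/well) expressing the ELG1-luciferase fusion are dosed by pin tool and kept 16 hr at 37 °C, 5% CO2. Signal comes from ONE-Glo luciferase reagent after 30 min at room temperature.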
# Numbers stand for hits; - = inactive; ? = inconclusive; . = not tested or not shown; [ ] = remark or other dose. Calls follow the shape of the dose curve; as a rule, active = well fitted curve in the direction sought with a large enough effect; inconclusive = small, poorly fitted or top-dose-only effect, or another doubt; inactive = no such curve, though single readings can be large; an effect the other way counts as inactive or inconclusive.
SMILES,SMN2 splice up,NPC1 promoter act,FLuc modulator,Rab9 promoter act,ELG1 DNA repair,ELG1 genotoxic
O=c1c2c(nc3cc(-c4ccc(Cl)cc4)[nH]n13)CCS2,12.6µM,3.55µM,2.13µM,?,?,?
Cc1ccc(NC(=O)CCn2cnc3cc(C)c(C)cc32)cc1,-,-,-,-,-,-
Cc1ccc(-c2nc3ccccc3[nH]2)s1,7.08µM,1.58µM,3.01µM,0.631µM,?,?
Cc1ccc(-n2nnnc2CNC(=O)c2ccc(F)cc2)cc1C,.,.,-,.,.,.
Cc1ccc(Cl)cc1NC(=O)Cn1c(SCC(=O)NCc2ccccc2)nc2ccccc21,.,.,-,.,.,.
CC1CCC(C(C)C)C(OC(=O)Cn2c(-c3ccccc3)[n+](C)c3ccccc32)C1 (stereo not drawn),-,-,-,-,6.5µM,-
O=C(c1cccs1)c1coc2ccc(O)c(CN3CCOCC3)c12,-,-,-,-,-,-
CC(C)(C)NC(=O)CSc1ncccc1-c1nc2ccccc2[nH]1,.,-,24µM,-,?,-
CCC(=O)Oc1ccc(C(=O)Nc2ccc([N+](=O)[O-])cc2)cc1,14.1µM,2.82µM,-,?,?,-
COc1cc(/C=C2\SC(=S)N(NC(=O)c3ccncc3)C2=O)ccc1O,.,-,17µM,-,-,-
CCCCOc1ccc(-c2ncc(C(=O)O)c(C)n2)cc1,14.1µM,0.501µM,2.39µM,0.562µM,?,-
Cc1cc(NC(=O)C(C)C)ncc1NC(=O)c1ccccn1,13µM,?,?,3.2µM,?,?
COC(=O)CSc1ccc(-c2nc3ccc(C)cc3[nH]2)cn1,-,-,2.7µM,-,?,?
COc1cc(C(=O)Nc2ccc3nc4n(c(=O)c3c2)CCCCC4)cc(OC)c1OC,-,-,13.5µM,-,?,-
O=C(CCS(=O)(=O)c1cc(Br)cc2c1N(C(=O)C1CC1)CC2)NCc1ccc(Cl)cc1,-,.,-,.,.,.
O=C(N/N=C/c1cccnc1)c1cccs1,.,-,?,-,?,-
O=C(Nc1ccc2c(c1)OCCO2)c1cncc(Br)c1,10µM,3.5µM,4.8µM,1.4µM,?,?
CCCC(=O)Nc1ccc(-c2nc3cc(C)c(C)cc3o2)c(O)c1,35µM,?,-,2µM,?,?
Cc1cccc(N=c2oc3cc(O)ccc3cc2C(N)=O)c1,-,-,?,-,4.6µM,-
N[C@@H](CCCCO)C(=O)O,-[9.22 µM],.,.,.,.,.
O=C(c1noc2c1CCCCC2)N1CCN(c2cccc(C(F)(F)F)c2)CC1,.,.,-,.,.,.
O=c1c2ccccc2ncn1CCCOc1ccccc1[N+](=O)[O-],.,4µM,15µM,3.5µM,?,?
CC1CCN(c2c(NCC3CCC(C(=O)N4CCc5ccccc5C4)CC3)c(=O)c2=O)CC1 (stereo not drawn),-,-,-,-,9.2µM,-
CC(C)NC(=O)CSc1nnc(-c2ccc(C(C)(C)C)cc2)n1C,-,-,?,-,-,-
CCc1cc2c(=O)n(-c3ccccc3)cnc2s1,-,-,-,-,?,-
SMILES,SMN2 splice up,NPC1 promoter act,FLuc modulator,Rab9 promoter act,ELG1 DNA repair,ELG1 genotoxic
O=C(Nc1ccc(F)cc1C(F)(F)F)C1CCN(c2ncccn2)CC1,-,.,-,.,.,.
Cc1c(CCC(=O)O)c(=O)n2c([nH]c3ccccc32)c1C#N,-,-,-,-,-,-
CCOC(=O)c1c(C)oc2c1c(C=NCC1CCCO1)c(O)c1ccccc12 (stereo not drawn),-,-,9.53µM,-,-,-
O=c1c2cnn(-c3ccc(Cl)cc3)c2ncn1Cc1ccc(Cl)cc1Cl,-,.,-,.,.,.
COc1ccc2cc(C(N)=O)/c(=N\NC(=O)c3ccccc3)oc2c1,.,0.89µM,11µM,0.71µM,?,?
COc1ccc(CCNC(=O)c2ccc(CS(=O)(=O)c3ccc(C)cc3)o2)cc1OC,-,-,-,-,16µM,-
CC1=CC(C)=Nc2ccc(C)cc2N1,-,-,15µM,-,?,7.1µM
Cn1c(=O)c2c(SCC(=O)NCc3ccco3)nc(-c3ccccc3)nc2n(C)c1=O,.,.,-,.,.,.
CC(=O)c1cccc(NC(=O)c2cc(-c3ccco3)on2)c1,.,-,2.4µM,-,-,?
O=C(Nc1nccs1)c1ccc(Br)c(S(=O)(=O)N2CCCC2)c1,.,-,?,-,-,-

# High-throughput results (PubChem BioAssay)
